Screening data deposited in PubChem by several laboratories.
Only some compounds are listed: those with a hit (about 5.4% of all), similar ones and a draw of the others.
PHOSPHO1 inh: blocks human PHOSPHO1 phosphatase activity; Q8TCT1; recombinant PHOSPHO1, absorbance phosphatase assay; inhibition, % at 13.3 µM; hit rate 1.1% among 290,000; AID 1565; in the data active = inhibition above about 60%
Target sequence (Q8TCT1 whole entry, looked up): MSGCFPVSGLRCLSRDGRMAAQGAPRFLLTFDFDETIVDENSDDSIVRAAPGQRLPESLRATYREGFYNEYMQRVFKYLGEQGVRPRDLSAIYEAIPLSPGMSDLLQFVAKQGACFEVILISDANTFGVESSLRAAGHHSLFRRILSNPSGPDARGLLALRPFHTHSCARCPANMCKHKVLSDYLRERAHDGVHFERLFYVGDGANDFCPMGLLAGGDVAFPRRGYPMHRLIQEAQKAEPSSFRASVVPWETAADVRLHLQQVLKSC
ALR H2O2 inh: inhibitors of human sulfhydryl oxidase ALR; hit rate 3.8% among 290,000; purified ALR, DTT oxidation, H2O2 HRP-luminol luminescence; P55789; inhibition, % (concentration not given with the values);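 active = mean replicate inhibition above about 79%, with every replicate also reaching it, limit read from the data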
Target sequence (P55789 whole entry, looked up): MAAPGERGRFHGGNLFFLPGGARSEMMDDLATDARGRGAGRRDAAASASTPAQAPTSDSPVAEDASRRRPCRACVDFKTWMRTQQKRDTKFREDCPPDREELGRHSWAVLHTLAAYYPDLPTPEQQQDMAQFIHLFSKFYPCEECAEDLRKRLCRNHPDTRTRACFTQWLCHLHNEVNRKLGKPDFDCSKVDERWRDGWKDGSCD
APOBEC3G inh: blocks human APOBEC3G single-stranded DNA deamination. inhibition, % at 20 µM. recombinant A3G, ssDNA deamination FAM/TAMRA fluorescence. hit rate 0.28% among 330,000. Q9HC16;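 active = inhibition of at least 40% at 20 µM, with no more than 30% in the related APOBEC3A deaminase screen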
rCAG RNA binder: r(CAG) repeat RNA binding; TO-PRO-1 dye displacement fluorescence; inhibition, % at 3 µM; hit rate 1.3% among 370,000;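 active = inhibition above the plate cutoff, the mean of all test compounds on that plate plus 3 SD, cut at about 35% in these data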;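 note: higher means more dye released from RNA so lower well fluorescence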
APOBEC3A inh: inhibitors of human APOBEC3A DNA deaminase; P31941; recombinant A3A, FAM/TAMRA ssDNA deamination fluorescence; inhibition, % at 20 µM; hit rate 0.41% among 330,000; AID 493011;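 active = at least 40% inhibition at 20 µM here, with at most 30% in a related deaminase screen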
aDG glyco act: increases alpha dystroglycan glycosylation. Pro5-aDG cells, alpha-DG glycosylation AlphaScreen (IIH6); 0% Pro5, 100% B10-LARGE cell signal. activation, % at 10 µM. hit rate 0.22% among 360,000. AID 624168;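 active = activation of at least 8% versus controls, or a plate z-score of at least 8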;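 note: Pro5 are CHO cells carrying HIG-tagged alpha-DG that lacks glycosylation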
rCAG bind conf: r(CAG) RNA repeat binding, confirmation. shares compounds with rCAG RNA binder. TO-PRO-1 dye displacement fluorescence. inhibition, % at 3 µM. hit rate 70% among 4,300. AID 652065;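 active = inhibition above a per-plate cutoff, the mean inhibition of sample wells plus 3 SD, cut at about 35% in these data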;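 note: loss of TO-PRO-1 fluorescence as compound displaces dye from 1x1 AA loop RNA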
dCAG dye counter: disrupts DNA CAG TO-PRO-1 complex, flagging rCAG hits | shares compounds with rCAG RNA binder | d(CAG) DNA oligo TO-PRO-1 dye displacement, fluorescence | inhibition, % at 3 µM | hit rate 94% among 4,300 | AID 652068;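 active = inhibition above its plate's cutoff, the mean test-well inhibition plus 3 SD, cut at about 4.8% in these data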;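 note: hits displace the dye from DNA and so lower well fluorescence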
dCAG dye DR: counter-screen for rCAG binders: inhibitors of DNA CAG TO-PRO-1 complex; hit rate 20% among 250; DNA CAG/GTC duplex TO-PRO-1 dye displacement fluorescence; shares compounds with rCAG RNA binder; IC50, µM; in the data active = IC50 below about 10 µM
Of the large screens only hits and unclear results are named; the others gave an inactive call (follow-up assays come after a bar, where shown); ! = not active in a repeat.

CC(=O)C1=C(O)C(=Cc2ccccc2)OC1=O	rCAG RNA binder 36 (no result: PHOSPHO1 inh, ALR H2O2 inh, APOBEC3G inh, APOBEC3A inh) | rCAG bind conf inactive | dCAG dye counter 6.6
CCn1cc(C(=O)N2CCN(Cc3ccc(C)cc3)CC2)c(=O)c2ccc(C)nc21	none (no result: PHOSPHO1 inh, ALR H2O2 inh, APOBEC3G inh, APOBEC3A inh, aDG glyco act)
C/C=C1\NC(=O)[C@H](CC(N)=O)N(C)C(=O)C([C@@H](C)O)NC(=O)C(CCCc2ccc(OC)cc2)NC(=O)[C@H](C(C)C)NC(=O)/C(=C\C)NC(=O)[C@H](O)[C@@H](C[C@@H](O)CCCCCCC)NC(=O)[C@H](C)NC(=O)CN(C)C(=O)[C@H](CCC(N)=O)NC1=O (some centres not stated)	none (no result: PHOSPHO1 inh, ALR H2O2 inh, APOBEC3G inh, APOBEC3A inh)
O=C(N/N=C/c1cc(Cl)cc([N+](=O)[O-])c1O)c1cccc(S(=O)(=O)N2CCOCC2)c1	rCAG RNA binder 68.1 (no result: PHOSPHO1 inh, ALR H2O2 inh) | rCAG bind conf 56.3 | dCAG dye counter 20.2
N#Cc1ccc(N2C(=O)[C@@H]3C(C(=O)C(c4ccccc4)c4ccccc4)=NN[C@@H]3C2=O)cc1	rCAG RNA binder 61 | rCAG bind conf inactive | dCAG dye counter 12
Cc1ccc(NC(=S)NNC(=O)CSc2nnc(-c3ccc(Cl)cc3)n2C2CCCCC2)cc1	none
CCOC(=O)c1c(-c2ccccc2)csc1NC(=O)/C(C#N)=C/c1ccc(O)c(OC)c1	rCAG RNA binder 44.7 (no result: APOBEC3G inh, APOBEC3A inh) | rCAG bind conf 87.1 | dCAG dye counter 59.7
Cn1c(SCC(=O)NCc2ccco2)nnc1-c1ccccc1	none
CCOC(=O)C1=C(C)N=c2sc(=Cc3cc(Cl)c(OCC(=O)O)c(OC)c3)c(=O)n2C1c1ccccc1Cl (configuration not stated)	none (no result: PHOSPHO1 inh, ALR H2O2 inh, APOBEC3G inh, APOBEC3A inh)
O=C(CCc1ccccc1)Nc1ccc(S(=O)(=O)Nc2nccs2)cc1	none
CCOC(=O)C1CCCN(c2nc3ccccc3nc2NS(=O)(=O)c2ccc(C)cc2)C1 (configuration not stated)	rCAG RNA binder 62 (no result: PHOSPHO1 inh) | rCAG bind conf 58 | dCAG dye counter 15
C=CCNC(=O)/C(C#N)=C\c1cc(Cl)c(O)c(OCC)c1	none (no result: APOBEC3G inh, APOBEC3A inh)
Cc1cc(-c2nnc(SCC(=O)Nc3nc(-c4ccc(Cl)cc4)cs3)o2)no1	ALR H2O2 inh 99.0, rCAG RNA binder 45.9 | rCAG bind conf inactive | dCAG dye counter 5.8
CCCCN1CCN(C(=O)C2CCCN(C(=O)c3ccc4c(c3)NC(=O)CS4)C2)CC1 (configuration not stated)	none (no result: PHOSPHO1 inh, ALR H2O2 inh, APOBEC3G inh, APOBEC3A inh, aDG glyco act)
CCn1c2ccccc2c2c3ncc4cccn4c3ccc21	rCAG RNA binder 39 | rCAG bind conf 55 | dCAG dye counter 25
CCN(CC)C(=O)CC[C@H]1CC[C@]2(CCCN(C(=O)c3ccccc3)C2)O1	none (no result: PHOSPHO1 inh, ALR H2O2 inh, APOBEC3G inh, APOBEC3A inh, aDG glyco act)
O=C(NC(Cc1c[nH]c2ccccc12)C(=O)O)OCC1c2ccccc2-c2ccccc21 (configuration not stated)	rCAG RNA binder 69 (no result: PHOSPHO1 inh, ALR H2O2 inh, APOBEC3G inh, APOBEC3A inh) | rCAG bind conf 59 | dCAG dye counter 18
C=CCSc1nnc(NC(=O)c2cccc(S(=O)(=O)N(C)c3ccccc3)c2)s1	rCAG RNA binder 47.8 | rCAG bind conf 44.3 | dCAG dye counter 14.1
O=C(C1=NN[C@@H]2C(=O)N(c3ccccc3C(F)(F)F)C(=O)[C@H]12)C(c1ccccc1)c1ccccc1	none
O=C(O)c1ccccc1Nc1cc(Cl)c2nonc2c1[N+](=O)[O-]	none (no result: PHOSPHO1 inh)
O=C(O)CCc1ccc(-c2ccccc2)n1-c1ccc(C(=O)O)cc1	none (no result: rCAG RNA binder)
O=C(CSc1nnc(-c2cccnc2)n1Cc1ccco1)c1ccccc1	none
CCOC(=O)[C@]12CCCC=C1N(CCCOC)C(=O)[C@@H]2CC(=O)NCCCCc1ccccc1	none (no result: PHOSPHO1 inh, ALR H2O2 inh, APOBEC3G inh, APOBEC3A inh, aDG glyco act)
O=C(NCC(c1ccco1)N1CCCC1)c1ccc(S(=O)(=O)Nc2ccccc2Cl)cc1 (configuration not stated)	none (no result: PHOSPHO1 inh)
O=C(O)/C(=C\c1cccc(C(F)(F)F)c1)c1ccc(S(=O)(=O)N2CCCC2)s1	rCAG RNA binder 36 (no result: PHOSPHO1 inh, ALR H2O2 inh) | rCAG bind conf inactive | dCAG dye counter 5.5
C[C@H](CCC(=O)O)[C@H]1CC[C@H]2[C@@H]3[C@H](O)C[C@@H]4C[C@H](O)CC[C@]4(C)[C@H]3CC[C@]12C	rCAG RNA binder 37 (no result: PHOSPHO1 inh, ALR H2O2 inh) | rCAG bind conf inactive | dCAG dye counter inactive
